Bioassay records: PubChem, several laboratories
Most compounds without a hit are left out; they make up all but 3.8% or so of the library.
Mtb hypoxia rep = PubChem AID 1159583; 300,000 tested, 0.1% active; fluorescence inhibition, % (test concentration not listed); M. tuberculosis hypoxia-regulated fluorescent reporter, fluorescence; in the data active = fluorescence inhibition mostly above about 23%, no sharp cut-off; inactive = mostly below about 17%
Mtb FBA inh = Mtb FBA enzyme inhibitors, primary screen, biochemical, fluorescence, strain H37Rv. purified M. tuberculosis FBA, fluorescence read-out. inhibition, % at 1 µM. 360,000 tested, 2.3% active; in the data active = inhibition above about 27%
PrPC surface inh = inhibitors of human cell surface prion protein PrPC, primary screen, cell-based, TR-FRET | Major prion protein (Homo sapiens), P04156 | TR-FRET read-out | inhibition, % at 13.8 µM | 370,000 tested, 0.43% active; in the data active = inhibition above about 24%
PrP UTR inh = inhibition of PrP 5' UTR reporter expression. cell-based PrP 5' UTR mRNA reporter, plate reader. inhibition, % (test concentration not listed). 340,000 tested, 0.35% active. AID 488862, 2010; in the data active = inhibition above about 52%
Yp Topo-I inh = Yersinia pestis topoisomerase I inhibitors, primary screen, biochemical, cleavage product accumulation, plate reader, single point; Y. pestis Topo-I cleavage product accumulation; activity, % at 10 µM; 360,000 tested, 0.064% active; in the data active = activity above about 50%, passing the limit was not always enough; inconclusive = no clear call, values can overlap the other calls
GDH-TPI inh = GDH-TPI coupling enzyme inhibitors, primary screen, artefact control for M. tuberculosis FBA inhibitor project, biochemical, absorbance, full deck; GDH-TPI coupled enzyme counterscreen, NADH absorbance; inhibition, % at 4.8 µM; 360,000 tested, 1.2% active; in the data active = inhibition above about 30%
PrPC TRFRET cf = confirmation of inhibitors of cell surface human prion protein, confirmation, cell-based, TR-FRET | 1,500 tested, 65% active | shares compounds with PrPC surface inh | inhibition, % at 13.8 µM | cell surface PrPC level; in the data active = inhibition above about 25%
LD9 cytotox = cytotoxicity in LD9 cells, cytotoxicity control for cell surface PrPc inhibitor project, cell-based, luminescence, high throughput; inhibition, % at 13.8 µM; AID 743201, 2013; luminescence viability; shares compounds with PrPC surface inh; 1,500 tested, 29% active; in the data active = inhibition above about 9.5%
Hits are given with their value; - = inactive; ? = inconclusive; . = no result given.

SMILES	Mtb hypoxia rep	Mtb FBA inh	PrPC surface inh	PrP UTR inh	Yp Topo-I inh	GDH-TPI inh	PrPC TRFRET cf	LD9 cytotox
Cc1cc(C(=O)NN=Cc2ccc(N(C)C)o2)cs1	-	.	.	.	.	.	.	.
CCN(CC)Cc1c(O)c(Cl)cc2c(C)c(C)c(=O)oc12	-	.	-	-	-	-	.	.
NC(c1csc(NC(=O)Nc2cccc(Cl)c2)n1)C1CCCCC1 (stereo unspecified)	.	-	26	.	-	-	-	-
CCn1c(SCC(N)=O)nc2sc3c(c2c1=O)CCCC3	-	-	-	-	-	-	.	.
O=C(CSc1ncc(-c2ccccc2)n1-c1ccccc1)NCc1ccco1	-	-	-	-	-	-	.	.
CC(C)Cc1nc(Nc2ccccc2C#N)c2nnn(Cc3ccccc3)c2n1	-	-	29	-	-	-	-	-
CCOC(=O)C1=C(c2ccccc2)NC(=O)NC1c1ccc(O)c(Cl)c1 (stereo unspecified)	.	-	36.4	-	-	-	49.3	52.2
COc1ccccc1N(CC(=O)NC1CC2CCC1C2)S(=O)(=O)c1ccc(C)cc1 (stereo unspecified)	-	-	55.2	-	?	-	-	-
CCO[C@H]1OC(C(=O)NCc2nc3ccccc3[nH]2)=C[C@@H](C2CCCCC2)[C@@H]1CCCO	.	-	43.6	-	-	-	25.2	-
CC#CC[N+](C)(C)CCCCCCCCCCCC	-	-	25	-	-	-	28	16
Cc1ccc(C(=O)NCc2ccncc2)cc1S(=O)(=O)Nc1cccc(C)c1C	-	-	24.5	-	-	-	32.5	-
Cc1ccc(C(=O)Nc2ncc(Cc3ccccc3)s2)o1	-	-	27	-	-	-	26	-
CN(C)c1ccc(Sc2ccc3nc(N)nc(N)c3c2)cc1	.	-	33	.	-	-	35	15
CC1(Cc2cccc(F)c2)C(=O)Nc2ccc(S(=O)(=O)NC3CCCCC3)cc21 (stereo unspecified)	.	-	35.8	.	-	-	-	-
CN1CC2C3C(=O)N(C)C(=O)C3[C@](C)(C1=O)N2C(=O)c1ccc(Cl)cc1 (stereo partly specified)	-	.	.	.	.	.	.	.
O=C(CSc1nnc(NC(=O)c2c(F)cccc2F)s1)Nc1ccccc1F	-	-	-	-	-	-	.	.
CN(C)S(=O)(=O)c1ccc(NC(=O)CSc2ncnc3ccccc23)cc1	-	-	50	-	-	-	53	-
O=C(O)CSc1ncnc2sc3c(c12)CCC3	-	-	47	-	-	-	50	-
CN(C)S(=O)(=O)c1cccc(NC(=O)CSc2ncnc3ccccc23)c1	-	-	51	-	-	-	77	-
COc1ccc(-c2cc(C3C4C=CCC[C@@]4(C)C(=O)N3Cc3ccccc3)ccc2F)cc1 (stereo partly specified)	-	.	.	.	.	.	.	.
Cc1nn(-c2ccccc2)c(C)c1C=NNC(=O)CSc1nnc(-c2ccccc2)n1-c1ccc(Cl)cc1	-	.	.	.	.	.	.	.
CCOc1ccc2[nH]c(C)c(CN3CCOCC3)c(=O)c2c1	-	-	32	-	-	-	-	-
Brc1ccc(-c2nnc3sc(CNC4CCCC4)cn23)cc1	-	-	46	-	-	-	58	-
COc1cccc(NC(=O)NC2CCCCN(Cc3ccc(C)cc3)C2=O)c1 (stereo unspecified)	.	.	25	.	.	.	-	-
O=C(O)c1cccc2c1C(=NO)c1ccccc1-2	-	.	.	.	.	.	.	.
SMILES	Mtb hypoxia rep	Mtb FBA inh	PrPC surface inh	PrP UTR inh	Yp Topo-I inh	GDH-TPI inh	PrPC TRFRET cf	LD9 cytotox
CC1=CC(=NNC(=O)c2ccccc2)CC1	-	.	.	.	.	.	.	.
COc1ccc(C(C(=O)NC2CCCC2)N(C(=O)c2snc(-c3ccc(F)cc3)c2N)c2ccc(OC)cc2)cc1 (stereo unspecified)	-	-	46	-	-	-	60	-
CC(CC(=O)Nc1ccc2c(c1)c(=O)n(C)n2-c1ccc2ccccc2c1)C(F)(F)F (stereo unspecified)	.	-	-	.	-	-	.	.
CC(=O)C(Sc1ccc2nnc(-c3ccc(F)cc3)n2n1)C(C)=O	-	-	-	-	-	-	.	.
COC(=O)C1=C(c2cccc(OCc3ccccc3)c2)CC2CCC1N2C(=O)NCc1ccc([N+](=O)[O-])cc1 (stereo unspecified)	-	.	.	.	.	.	.	.
C=C(C)CSc1cc(C)c(C#N)c2nc3ccccc3n12	.	-	-	-	-	-	.	.
Cc1ccc(SC2=C[C@@]3(O)CC[C@@H](O)[C@@](Sc4ccc(C)cc4)(C2=O)[C@H]3O)cc1	.	.	27	.	.	.	-	-
N#C[C@]1(S(=O)(=O)c2ccccc2)CC2ON=C(c3cccc(Br)c3)C2C1 (stereo partly specified)	-	.	.	.	.	.	.	.
CC(=O)Nc1ccc(NC(=O)c2nc(S(=O)(=O)Cc3ccccc3)ncc2Cl)cc1	-	-	65	-	-	-	-	78
CCCCCc1c(CC)ncn1CCc1ccccc1OC	.	.	29	.	.	.	-	22
COC(=O)C1=CN(c2ccc(F)cc2)C=C(C(=O)OC)C1c1cccc(Br)c1	-	-	-	-	-	-	.	.
COCCOC(=O)c1c(C)oc2ccc(OCc3cc(C(=O)OC)oc3C)cc12	-	-	-	-	-	-	.	.
O=C(OC1C(Oc2ccccc2COC(=O)C2(O)C=CCCC2=O)OC(CO)C(O)C1O)c1ccccc1 (stereo unspecified)	-	.	.	.	.	.	.	.
NC(=O)c1nnn(Cc2cc(Cl)c(C(=O)c3ccc(Cl)cc3)c(Cl)c2)c1N	.	.	35	.	.	.	28	-
CCOC(=O)c1c(C)[nH]c(C(=O)C(C)OC(=O)c2cccc(OCc3c(C)noc3C)c2)c1C (stereo unspecified)	.	-	38	-	-	-	26	-
CCC(C)NC(=O)c1cnn2c1NC(c1ccc3c(c1)OCO3)CC2C(F)(F)F (stereo unspecified)	-	-	-	-	-	-	.	.
O=C(N/N=C/c1ccc2c(c1)OCO2)c1cccc2ccccc12	.	-	-	-	-	-	.	.
COc1ccc(S(=O)(=O)Nc2ccc3c(c2)C(=O)N(C(C)CO)CC(C)C(CN(C)S(=O)(=O)c2ccccc2)O3)cc1 (stereo unspecified)	-	.	.	.	.	.	.	.
